Source: PubChem BioAssay (NCATS)
Records with an inconclusive call do not appear. Activity calls are given as the source filed them. Calls follow the shape of the dose curve; as a rule, active = well fitted curve in the direction sought with a large enough effect; inconclusive = small, poorly fitted or top-dose-only effect, or another doubt; inactive = no such curve, though single readings can be large; an effect the other way counts as inactive or inconclusive.

Tests used:
[1] = SW1088 Cancer Cell Toxicity qHTS against the NCATS CANVASS Library (AID 1347350); also: nearly all actives have a fitted effect of over 75% in size
Method in brief: (§1)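 ATP content after 72 h treatment, detected by CellTiter-Glo luminescence (15min room-temperature development), reflects cell viability. Wells contained 1000 cells and received compounds at 11 concentrations.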

[2] = U-118MG Cancer Cell Toxicity qHTS against the NCATS CANVASS Library (AID 1347351)
Method in brief: as §1

[3] = COV-362 Cancer Cell Toxicity qHTS against the NCATS CANVASS Library (AID 1347352)
Method in brief: (§2)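 First, 1000 cells go into each well and rest for 4 hours. Next, an 11-point dilution range is pinned in. Plates then incubate 72 hours before CellTiter-Glo addition and luminescence reading.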

[4] = A2780 Cisplatin Sensitive Ovarian Cancer Cell Toxicity qHTS against the NCATS CANVASS Library (AID 1347353); details: A2780 ovarian cancer viability, ATPLite luminescence, 72 h; at 15.4 µM (top of the series); also: nearly all actives have a fitted effect of over 60% in size
Method in brief: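 Cells are plated at 750 per well and rest for 4 hours. Compounds are added across eleven concentrations, and incubated 72 hours before ATP is quantified by luminescence.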

[5] = UWB1.289-WTBRCA1 Cancer Cell Toxicity qHTS against the NCATS CANVASS Library (AID 1347354)
Method in brief: as §2

[6] = HEK-293 Cancer Cell Toxicity qHTS against the NCATS CANVASS Library (AID 1347355); details: HEK-293 viability, CellTiter-Glo luminescence, 72 h; at 15.4 µM (top of the series); also: nearly all actives have a fitted effect of over 65% in size
Method in brief: as §2

[7] = HPAF-II 24hr Apoptosis Induction qHTS against the NCATS CANVASS Library (AID 1347356)
Method in brief: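 Cells seeded at 500 per well, then compounds pin-transferred in an 11-point concentration series. After 24 hours at 37 degrees C, Caspase-Glo 3/7 was added and luminescence measured following 15 min at room temperature.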

[8] = HEK293 18hr Apoptosis Induction qHTS against the NCATS CANVASS Library (AID 1347357)
Method in brief: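 HEK293 cells (500/well, DMEM + 10% FBS) treated with an 11-point series for 18 h at 37 degrees C. Caspase-3/7 activity read by Caspase-Glo luminescence after 15 min at room temperature.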

[9] = HPAF-II 12hr Apoptosis Induction qHTS against the NCATS CANVASS Library (AID 1347358)
Method in brief: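 Cells plated at 500 per well are dosed with compound and incubated 12 hours at 37 degrees C. Caspase-Glo 3/7 reagent is added and, after 15 min at room temperature, luminescence proportional to caspase activity is measured.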

[10] = HEK293 24hr Apoptosis Induction qHTS against the NCATS CANVASS Library (AID 1347359)
Method in brief: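 HEK293 cells (500/well, DMEM + 10% FBS) were exposed to compounds in an 11-point series for 24 hours at 37 degrees C, then caspase-3/7 activity was read by Caspase-Glo DEVD luciferase luminescence after 15 min.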

[11] = HPAF-II 18hr Apoptosis Induction qHTS against the NCATS CANVASS Library (AID 1347360)
Method in brief: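 HPAF-II cells at 500/well were exposed for 18 h at 37 C to an 11-point compound series. Caspase-3/7 activity was read by Caspase-Glo luminescence after 15 min at RT.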

[12] = HEK293 12hr Apoptosis Induction qHTS against the NCATS CANVASS Library (AID 1347361)
Method in brief: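 HEK293 cells (500/well) were exposed to an 11-point qHTS concentration series for 12 hours at 37 degrees C. Caspase-3/7 activity was then read by DEVD-substrate luciferase luminescence after 15 min at room temperature.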

[13] = tested on: NAD(P)H diaphorase (Clostridium kluyveri); assay: Diaphorse counterscreen qHTS: Assay Interference Panel against the NCATS CANVASS Library (AID 1347362)
Method in brief: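 Clostridium kluyveri diaphorase in PBS with 0.01% Tween-20 was preincubated 15 min at room temperature in the dark with compounds (11-point series). Resorufin fluorescence (ex 525/20, em 598/25) was read 5 min after adding resazurin/NADH.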

[14] = target: Luciferin 4-monooxygenase (Photinus pyralis) (UniProt P08659); assay: Firefly luciferase counterscreen qHTS: Assay Interference Panel against the NCATS CANVASS Library (AID 1347363)
Sequence of Luciferin 4-monooxygenase (Photinus pyralis) (P08659 whole entry, looked up): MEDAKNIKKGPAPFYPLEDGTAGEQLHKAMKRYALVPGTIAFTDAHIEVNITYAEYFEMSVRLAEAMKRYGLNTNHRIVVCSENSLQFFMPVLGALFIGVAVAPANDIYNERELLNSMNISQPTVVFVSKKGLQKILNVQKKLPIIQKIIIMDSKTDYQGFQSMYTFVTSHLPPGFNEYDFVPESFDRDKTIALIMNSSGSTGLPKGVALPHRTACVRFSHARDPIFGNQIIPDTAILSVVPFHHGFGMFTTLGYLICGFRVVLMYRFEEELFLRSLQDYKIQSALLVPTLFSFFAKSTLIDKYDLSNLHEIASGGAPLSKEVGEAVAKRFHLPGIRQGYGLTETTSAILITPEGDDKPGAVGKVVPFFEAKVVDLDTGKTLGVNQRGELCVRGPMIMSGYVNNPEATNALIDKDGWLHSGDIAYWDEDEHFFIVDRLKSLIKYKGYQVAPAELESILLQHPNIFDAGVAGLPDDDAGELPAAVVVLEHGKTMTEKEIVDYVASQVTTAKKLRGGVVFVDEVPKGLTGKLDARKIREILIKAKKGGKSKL
Method in brief: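 Purified P. pyralis luciferase was added to compounds (11-point series) preincubated 15 min at room temperature with substrate containing 0.013 mM D-luciferin and 0.013 mM ATP; luminescence was read after 5 min.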

[15] = KB-8-5-11 Cancer Cell Toxicity qHTS against the NCATS CANVASS Library (AID 1347364); details: KB-8-5-11 MDR cells viability, CellTiter-Glo, 72 h; at 15.4 µM (top of the series); also: nearly all actives have a fitted effect of over 75% in size
Method in brief: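 Terse: KB-8-5-11, 500 cells/well, 72 hr, 37C/5% CO2, 11-pt titration, CellTiter-Glo readout; confirmatory runs ± 1uM tariquidar in medium.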

[16] = SDT Cancer Cell Toxicity qHTS against the NCATS CANVASS Library (AID 1347365);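 also: SDT canine glioma cells 500 per well in 1536 well plates; nearly all actives have a fitted effect of over 60% in size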
Method in brief: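 Cytotoxicity is measured from cellular ATP: compounds in an 11-point concentration series are pinned onto SDT cells, incubated 72 hr at 37C, then CellTiterGlo is added and luminescence read.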

[17] = KB-3-1 Cancer Cell Toxicity qHTS against the NCATS CANVASS Library (AID 1347366); details: KB-3-1 viability, CellTiter-Glo luminescence, 72 h; at 15.4 µM (top of the series); also: nearly all actives have a fitted effect of over 75% in size
Method in brief: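 KB-3-1 cells (500/well) in DMEM with 10% FBS were exposed to compounds for 72 h at 37C. Viability was read by CellTiter-Glo luminescence.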

[18] = qHTS for ATAD5 Agonist screened against the NCATS CANVASS Library (AID 1347367);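 also: luciferase reporter driven by ATAD5 which rises upon DNA damage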
Method in brief: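 Luciferase reporter under ATAD5 control, stably integrated in HEK293T cells (2000/well). Compounds (11 points) incubated 16 h at 37C; viability read first by CellTiter-Fluor, then luminescence reporting ATAD5 activation. MMS positive control.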

[19] = G06 Cancer Cell Toxicity qHTS against the NCATS CANVASS Library (AID 1347368); also: nearly all actives have a fitted effect of over 60% in size
Method in brief: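 Cells were plated at 500 per well, then compounds were added over an 11-point range. After 72 hr at 37C, CellTiterGlo was added and luminescence measured as ATP content.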

[20] = MCF7 Cancer Cell Toxicity qHTS against the NCATS CANVASS Library (AID 1347369); details: MCF7 viability, ATP luminescence (CellTiter-Glo), 72 h; at 15.3 µM (top of the series)
Method in brief: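 MCF7 cells (500/well) were exposed 72 h at 37 °C to compounds in an 11-point series. Viability was read as ATP content by CellTiterGlo luminescence.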

Measured: outcome

C[C@@H]1O[C@@H](OC[C@H]2O[C@@H](Oc3c(-c4ccc(O)c(O)c4)oc4cc(O)cc(O)c4c3=O)[C@H](O)[C@@H](O)[C@@H]2O)[C@H](O)[C@H](O)[C@H]1O
inactive: all assays above
